# Compounds with a hit are over-represented: about 2.5% of the library has one in this group of screens.
# Cruzain inh Det: cruzain (T. cruzi) inhibition with detergent. P25779. purified cruzain, Z-FR-AMC fluorescence, 0.01% Triton. Potency, µM, actives largely listed as inhibitors. 0.43% of 200,000 active; note: nearly all actives have a fitted effect of over 40% in size
# Target sequence (P25779 123-467 limits assumed): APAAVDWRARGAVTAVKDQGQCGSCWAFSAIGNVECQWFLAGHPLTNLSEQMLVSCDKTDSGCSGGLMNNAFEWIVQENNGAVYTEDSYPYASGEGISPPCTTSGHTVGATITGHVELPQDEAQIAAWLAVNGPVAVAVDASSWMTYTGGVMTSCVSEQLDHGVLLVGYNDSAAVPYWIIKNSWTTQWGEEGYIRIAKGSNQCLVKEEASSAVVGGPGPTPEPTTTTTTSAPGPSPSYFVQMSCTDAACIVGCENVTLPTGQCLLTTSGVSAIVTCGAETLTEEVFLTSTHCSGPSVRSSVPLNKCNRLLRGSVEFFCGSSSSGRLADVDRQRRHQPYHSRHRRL
#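 Z-FR-AMC hydrolysis (2 uM substrate) by cruzain (1.5 nM) monitored kinetically at ex 360/em 450 nm after 15 min room-temperature compound exposure; 0.01% Triton X-100, pH 5.5, 5 mM DTT.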
# Cruzain noTriton: inhibitors of Trypanosoma cruzi cruzain without detergent | P25779 | Potency, µM, usual class: inhibitors | AID 1476 | 2.3% of 200,000 active | purified cruzain, Z-FR-AMC fluorescence, no detergent; note: nearly all actives have a fitted effect of over 40% in size
#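 Detergent-free condition (0.00005% Triton X-100) in acetate buffer pH 5.5 with DTT. 1.5 nM enzyme and compound were pre-mixed 15 min, then 2 uM Z-FR-AMC substrate added; reaction progress from fluorescence change between first and third reads (60 s).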
# A number is an active result; n = inactive; u = inconclusive. Calls come from the whole dose curve; as a rule, active = well fitted curve in the direction sought with a large enough effect; inconclusive = small, poorly fitted or top-dose-only effect, or another doubt; inactive = no such curve, though single readings can be large; an effect the other way counts as inactive or inconclusive.
SMILES,Cruzain inh Det,Cruzain noTriton
Cc1cc(NC(=O)COC(=O)[C@H](Cc2c[nH]c3ccccc23)NC(=O)c2ccc(F)cc2)no1,14µM,u
COc1ccccc1NS(=O)(=O)c1cc(NC(=S)NCCN2CCOCC2)ccc1N1CCOCC1,n,u
O=C(CSc1nnc(-c2c[nH]c3ccccc23)o1)N1CCCCC1,n,n
COc1ccc2[nH]c3c(c2c1)CCn1c-3nc2ccccc2c1=O,n,n
CCOc1ccc(CNC(=O)Nc2ccc3c(c2)N(C)C(=O)c2ccccc2S3)cc1,n,n
Cc1nc(C)c(CCNC(=O)c2ccc(C(F)(F)F)cc2)s1,n,n
CC(=O)C1=C(C)NC(SCC(=O)c2ccc(F)cc2)=C(C#N)C1c1ccco1 (configuration not stated),n,n
CCOC(=O)c1c(NC(=S)Nc2ccccc2)sc2c1CC(C)(C)SC2,n,13µM
Cc1ccc(OCCCN(C)C)c(Br)c1,n,n
CC[N+]1(C)[C@@H]2CC[C@H]1CC(OC(=O)[C@H]1CC[C@@](C(=O)OC3C[C@H]4CC[C@@H](C3)[N+]4(C)CC)(c3ccccc3)c3ccccc31)C2 (some centres not stated),n,n
COc1cccc(CNc2nc3ccccc3c3nc(-c4cccc(C)c4)nn23)c1,n,n
COc1ccc(-c2csc(N(Cc3ccccc3)C(=O)COc3ccc(Cl)cc3)n2)cc1,n,6.31µM
CCc1ccc(NC(=O)c2cc(-c3ccc(OC)cc3)on2)cc1,n,13µM
CC(C)NC[C@@H](O)c1ccc(O)c2ncccc12,n,n
O=C(CN1C(=O)C2CCCCN2c2ccc(C(=O)N3CCCC3)cc21)NCc1ccc(F)cc1 (configuration not stated),n,n
O=C(Cc1cccs1)N/N=C/C(Br)=C/c1ccccc1,n,15.8µM
Cc1cccc(NC(=O)c2nc[nH]c2C(=O)Nc2ccccc2[N+](=O)[O-])c1,n,10µM
COc1ccccc1CC(=O)Nc1ccc(-c2noc(COc3ccc(Cl)c(C)c3)n2)cc1,n,25µM
Cc1cc(C)c(S(=O)(=O)NCC(c2cccs2)S(=O)(=O)c2ccccc2)c(C)c1 (configuration not stated),n,n
Cc1ccc(Cl)cc1N1CCN(C(=O)c2cc3c(-c4ccccc4F)nn(C)c3s2)CC1,n,n
O=C(NCc1ccccc1)C12CN(Cc3ccccc3)CC1C(c1cccc([N+](=O)[O-])c1)=NO2 (configuration not stated),n,n
COc1ccc(NS(=O)(=O)c2cc(NC(=O)c3ccco3)ccc2N2CCCC2)cc1,n,u
CCOC(=O)C1(C(C)C)Oc2ccccc2C(c2ccc(OC)cc2)=C1C(=O)OC (configuration not stated),n,n
COc1cccc(OCCCn2cc(/C=C3/C(=N)N4C=C(C)SC4=NC3=O)c3ccccc32)c1,n,13µM
Cc1ccc(NC(=O)CN2C(=O)C3(SCC(=O)N3c3cccc(Cl)c3)c3ccccc32)cc1C (configuration not stated),n,20µM
SMILES,Cruzain inh Det,Cruzain noTriton
COc1cccc(-c2nc(N3CCN(c4ccccc4)CC3)c3ccccc3n2)c1O,n,10µM
Nc1ccc(C(=O)Nc2nc3ccccc3s2)cc1,n,n
Clc1cccc(Cl)c1/C=N\Nc1nccs1,n,u
O=C(CCN1CCN(c2ccccc2F)CC1)c1ccc(Br)cc1,14.1µM,u
CN(C)c1ncnc2ccc(-c3cccc(C#N)c3)cc12,n,n
CCOc1ccc(C2c3[nH]c4ccccc4c3CCN2C(=O)CCC2CCCC2)cc1 (configuration not stated),n,u
CCOc1ccccc1NC(=O)CCCc1nc(-c2ccccc2Cl)no1,n,n
Oc1c(C=C2N=c3ccccc3=N2)sc(=S)n1C1CCCC1,n,20µM
Cc1nn(CCCC(=O)NCc2ccccc2)c(=O)c2cc3sccc3n12,n,n
COc1ccc(Nc2ncc3c(n2)CCN(Cc2ccc(Br)s2)C3)c(OC)c1,n,n
O=C(Nc1nc2ccc(Oc3ccccc3)cc2s1)c1cc([N+](=O)[O-])ccc1N1CCOCC1,n,16µM
CN1CCc2nc(NC(=O)c3cccc(S(=O)(=O)N4CCc5ccccc54)c3)sc2C1,n,16µM
COc1ccc(-c2noc(-c3ccc(NCc4ccc(C)cc4)c([N+](=O)[O-])c3)n2)cc1OC,n,n
COC(=O)c1ccc(C(NC(=O)OCc2ccccc2)/C(I)=C/[C@@H](C)C(=O)NCC2CC2)cc1 (some centres not stated),n,n
CNC(=S)N/N=C/c1cn(Cc2c(F)cccc2Cl)c2ccccc12,n,32µM
COc1ccc(-c2nn(-c3ccccc3)cc2/C=N/NS(=O)(=O)c2ccccc2)cc1,n,u
COc1ccc(NCc2cccn2-c2nnc(N3CCCCC3)s2)cc1OC,n,n
CC1=CSC2=NC(=O)/C(=C\c3cccn3-c3ccc([N+](=O)[O-])cc3)C(=N)N12,n,u
O=C(Nc1ccc(N2CCCC2)cc1)C(c1ccccc1)c1ccccc1,n,7.9µM
C(=N\Nc1nc(-c2ccccc2)cs1)/c1ccco1,n,u
CC1=C(c2ccc(Cl)cc2)S(=O)(=O)N=C1N1CCN(c2cccc(C)c2)C(C)C1 (configuration not stated),n,n
CCOC(=O)C1(N(CC)CC)Sc2cc(C)ccc2NC1=O (configuration not stated),n,n
O=C(NCc1ccccn1)c1ccc([N+](=O)[O-])cc1,n,n
COc1ccc(C(=O)Nc2noc3ccccc23)cc1,n,n
O=[N+]([O-])c1ccc(NN=C2c3ccccc3Cc3ccccc32)c([N+](=O)[O-])c1,n,n
SMILES,Cruzain inh Det,Cruzain noTriton
O=C(CCS(=O)(=O)c1ccccc1)N(Cc1cccnc1)c1nc2c(Cl)cccc2s1,n,n
O=C(NCc1ccccc1)C(=O)Nc1c2c(nn1-c1ccc(F)cc1)CSC2,n,20µM
Cc1cc(C(=O)CN2C(=O)NC3(CCCc4ccccc43)C2=O)c(C)n1Cc1ccccc1 (configuration not stated),n,25.1µM
Cc1ccc(NC(=O)Cn2c(O)c(N=NC(=O)c3cc4ccccc4cc3O)c3ccccc32)cc1,n,10µM
CCNC(=O)CSc1ncnc2sccc12,n,n
CC(C)(C)c1ccc(C(=O)NC(Cc2c[nH]c3ccccc23)C(=O)OCC(=O)c2ccc(Br)cc2)cc1 (configuration not stated),n,10µM
O=C(CSc1nccn1-c1ccc(F)cc1)Nc1nc2ccccc2s1,n,n
O=c1cc(-c2ccccc2)c2ccc3c(c2o1)CN(Cc1ccccc1)CO3,n,u
CCOc1ccccc1NC(=O)CSc1nccn1Cc1ccc(F)cc1,n,n
COc1ccc(CNC(=O)c2cnn(-c3ccc(C)cc3)c2-n2cccc2)cc1OC,n,u
CCSc1nc2c([nH]c3ccccc32)c(=O)n1-c1cccc(OC)c1,n,n
Cc1cc(=O)oc2c(CN(C)Cc3ccccc3)c(O)ccc12,20µM,u
O=C(O)c1ccc(NC(=O)c2cc3ccccc3o2)cc1,n,n
O=C(O)CN1CCN(CC(=O)O)CC(=O)[O][Hg][O]C(=O)C1,n,n
CCOc1ccc(NC(=O)c2oc3ccccc3c2NC(=O)C(C)Oc2ccccc2)cc1 (configuration not stated),n,32µM
O=C(O)c1ccc(C(=O)c2ccccc2)c(C(=O)O)c1,n,n
O=C(Nc1cc(F)ccc1F)C1CCN(c2nc3ccccc3n3cccc23)CC1,n,u
CC(C)n1c(=N)c(C(=O)NCc2ccccc2)cc2c(=O)n3ccccc3nc21,n,n
COc1cc(NC(=O)c2cc(-c3ccccc3O)no2)cc(OC)c1OC,n,u
N#Cc1ccc(NC(=O)Nc2ccc(Cl)cc2)cc1,n,10µM
O=C(CSc1nc2ccccc2o1)Nc1nc2ccc(Br)cc2s1,n,10µM
O=C(c1cccc([N+](=O)[O-])c1)N1c2ncnn2C2(CCCCC2)[C@@H]2CCCC[C@@H]21,n,n

# Screening results as filed in PubChem.
